This passage reports AC50 and outcome results from PubChem BioAssay (EPA / NIEHS).

What is called AC50 is the concentration giving half of the maximal activity seen.

Calls of active or inactive are those of the source. Rule for the calls: active = hit-call score of the fitted dose curve at least 0.9, where 1 is the maximum; inconclusive = response in the unintended direction; inactive = score below 0.9.

The test relates to DIO3 (gene 1735). The test can be described thus: CCTE_GLTED_hDIO3: CCTE's human Deiodinase 3 (DIO3) Inhibition Assay, Great Lakes Toxicology and Ecology Division (GLTED) Lab (AID 2284055).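 For AC50: potency is for inhibition seen as loss of released iodide signal.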 As for the experimental part: CCTE_GLTED_hDIO3 is a cell-free, single-readout assay designed to test the inhibitory activity of chemicals toward human iodothyronine Deiodinase type 3 (DIO3) enzyme. Enzyme is incubated in presence of test chemical for 3 hours during which uninhibited enzyme liberates free iodide from substrate. Free iodide is measured in a second step using the Sandell-Kolthoff method.CCTE_GLTED_hDIO3 is the assay component measured from the CCTE_GLTED_hDIO3 assay. It is designed to make measurements of enzyme activity, a form of enzyme reporter, as detected with absorbance signals by spectrophotometry.Data from the assay component CCTE_GLTED_hDIO3 was analyzed into 1 assay endpoint. This assay endpoint, CCTE_GLTED_hDIO3, was analyzed in the positive analysis fitting direction relative to DMSO as the negative control and baseline of activity. Using a type of enzyme reporter, loss-of-signal activity can be used to understand changes in the enzymatic activity as they relate to the gene DIO3. Furthermore, this assay endpoint can be referred to as a primary readout, because the performed assay has only produced 1 assay endpoint. To generalize the intended target to other relatable targets, this assay endpoint is annotated to the 'deiodinase' intended target family, where the subfamily is 'deiodinase Type 3'.
[…] assay, developed at Great Lakes Toxicology and Ecology Division (GLTED) within the EPA's Center for Computational Toxicology and Exposure (CCTE), is designed to test the chemicals' ability to inhibit DIO3. Assay uses human deiodinase type 3 (DIO3) enzyme produced with adenovirus expression system. Assay is based on iodide release measured by the Sandell-Kolthoff method and is run in 96-well plate format with assay plates run in triplicate (n=3). The method used for the deiodinase assay was largely based on Renko et al. (2012, 2015). These works describe the utilization of the SK reaction to measure deiodinase-liberated iodide in a 96-well-plate format. The SK reaction is based on the reduction of the yellow-colored cerium IV to the non-colored cerium III by arsenic, with the rate of this reaction increased in the presence of iodide in a concentration-dependent manner (Sandell and Kolthoff, 1937). Iodinated test chemicals can interfere as competitive inhibitors, or if the stock chemical has contaminating free-iodide present. Other chemicals, e.g.: nitrite, iron, and thiocyanate can interfere with the Sandell-Kolthoff reaction (see Sandell and Kolthoff, 1937).
For `CCCCCCCCCCCCO`, the AC50 was 82.6 µM (active).

Regarding `CCN(CC)C(=O)c1cc(S(=O)(=O)Cc2ccccc2)c(N2CCC(c3ccccc3)CC2)cc1N(CC)CCN(C)C`, the AC50 is 53.4 µM (active).

With `CC(C)(C)c1cc(/C=C2\SC(N)=NC2=O)cc(C(C)(C)C)c1O`, the AC50 is 19.9 µM (active).

Take `CN(C[C@@H](CC[N+]12CCC(C3CCCCC3)(CC1)CC2)c1ccc(Cl)c(Cl)c1)C(=O)c1cc(C(F)(F)F)cc(C(F)(F)F)c1`: the AC50 is 81.9 µM (active).

On to `CCCCCCCCOC(=O)c1cc(O)c(O)c(O)c1`, for which the half-maximal activity concentration (AC50) is 76.5 µM (active).

On to `CCOC(=O)O[C@H](C)OC(=O)c1ccc2c(c1)cc(C(=O)NC1CCN(C(C)C)CC1)n2Cc1cc(-c2ccc(Cl)s2)on1`, for which the AC50 was 1.16 µM (active).

As for `OC12N=C(c3ccccc3)SC1Cc1cc(Cl)ccc12` (stereo unspecified), the AC50 was 86.5 µM (active).

Consider `CC(C)(c1cc(Br)c(O)c(Br)c1)c1cc(Br)c(O)c(Br)c1`, for which the AC50 is 37.8 µM (active).

For `NC(=O)c1nc(-c2cccc(-c3cc(F)ccc3OCC(F)(F)C(F)(F)F)c2)n[nH]1`, the AC50 is 182 µM (active).

With `O=CCCCC=O`, the AC50 is 9.03 µM (active).

As to `CN(C)c1ccc(C(=C2C=CC(=[N+](C)C)C=C2)c2ccc(N(C)C)cc2)cc1`, the AC50 is 22.6 µM (active).

Regarding `CCCCCCCCCCCO`, the AC50 is 152 µM (active).

As for `NCc1cccc(C2CCN(C(=O)c3ccc(C#Cc4ccccc4F)o3)CC2)c1`, the AC50 is 23.3 µM (active).

Regarding `CC(C)(C)c1csc(-c2cc3cc(OCc4ccccc4CC(=O)O)ccc3o2)n1`, the AC50 is 148 µM (active).

`CN(C)C(=O)C1(N2CCCCC2)CCN(CC[C@@]2(c3ccc(Cl)c(Cl)c3)CN(C(=O)c3ccccc3)CCO2)CC1`: the call was inactive.

As to `CCCCCCCCCCCC[N+](C)(C)C`, the AC50 is 119 µM (active).
